# Shown is part of a subset that was picked to be rich in the strongest signals.
# B1: PX14343A-bvu-539-29-539 (Bacteroides vulgatus) (protein)
# chain: DSLTESSSNTFWQTPDDALMALASCYDALQSNQLYNSDQYSLGPLYMDCISDNGGHFNWSGWMEGYDMAMGIHTPSSSIIGSYWKDCYEVISRCNVLIANIDRVDMDASQKAIYQAEAKTIRALMYINLTMTYQDVPFLTAPLTIDEAECEKTDRAAIVAHVMTDLQDAAEVLPQNASSRGHITKGAALSLLGRVALYNEKWDDAIAAYKQVQGLGYSLDPSYAKLFTQSGETSPEIIFAVRYEGPGMSEGAAFNAHWNTPLEAMNGTIDLADAYYCKDGKPTTDTKIAELNGGGGLDVSKPNPAHFENRDPRLYSTLFVPGMLWNGKGGIDTSASNPYANVYGGAAASLSTVYVYKYFDPTDTSNSWDNGQDFYVVRYAEVLLSLAEAMVQKGGYVYSDVTALVNEVRQRADVNMPTVEEVEGTSLSKDELLEVIKHERRVELAFEGLRLFDLYRWKELDKAVANIENERTMYGLAYEARKFNGERDYVWPLPTAELDTNKKLVQHDLWK
# Tests used:
# Test in all cases: glycan array binding signal (z-score within array); higher = stronger binding
# Settings in all cases: glycan notation: IUPAC condensed, linker removed
# [1] = biological target: Fuc(a1-2)Gal(b1-3)GalNAc(b1-4)[Neu5Ac(a2-3)]Gal(b1-4)Glc
# Procedure, shortened: (§1)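 The Consortium for Functional Glycomics database supplied 3228 glycan arrays, of which those lacking an available protein sequence were dropped. The binding signal, a within-array Z-score, was averaged across arrays of the same protein sequence and across linkers. Negative scores can be read as non-binding.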
# [2] = biological target: Fuc(a1-2)Gal(b1-3)GlcNAc(b1-3)[Neu5Ac(a2-6)Gal(b1-4)GlcNAc(b1-6)]Gal(b1-4)Glc
# Procedure, shortened: as §1
# [3] = biological target: Fuc(a1-2)Gal(b1-4)GlcNAc(b1-3)Gal(b1-4)GlcNAc(b1-2)Man(a1-3)[Fuc(a1-2)Gal(b1-4)GlcNAc(b1-3)Gal(b1-4)GlcNAc(b1-2)Man(a1-6)]Man(b1-4)GlcNAc(b1-4)GlcNAc
# Procedure, shortened: as §1
# [4] = biological target: Fuc(a1-2)Gal(b1-4)[Fuc(a1-3)]GlcNAc(b1-3)Gal(b1-4)[Fuc(a1-3)]GlcNAc
# Procedure, shortened: as §1
# [5] = biological target: Fuc(a1-2)Gal3S(b1-4)GlcNAc
# Procedure, shortened: as §1
# [6] = biological target: Fuc(a1-2)[Gal(a1-3)]Gal(b1-4)GlcNAc(b1-3)[Fuc(a1-2)[Gal(a1-3)]Gal(b1-4)GlcNAc(b1-6)]GalNAc
# Procedure, shortened: as §1
# [7] = biological target: Fuc(a1-2)[GalNAc(a1-3)]Gal(b1-3)GalNAc(a1-3)[Fuc(a1-2)]Gal(b1-4)GlcNAc
# Procedure, shortened: as §1
# [8] = biological target: Fuc(a1-2)[GalNAc(a1-3)]Gal(b1-3)GlcNAc(b1-6)GalNAc
# Procedure, shortened: as §1
# [9] = biological target: Fuc(a1-3)[Gal(b1-4)]GlcNAc(b1-6)GalNAc
# Procedure, shortened: as §1
# [10] = biological target: Fuc(a1-3)[Gal3S(b1-4)]GlcNAc6S
# Procedure, shortened: as §1
# [11] = biological target: Fuc(a1-4)GlcNAc
# Procedure, shortened: as §1
# [12] = biological target: Gal(a1-3)[Gal(a1-4)]Gal(b1-4)GlcNAc
# Procedure, shortened: as §1
# [13] = biological target: Gal(a1-4)Gal(b1-4)GlcNAc
# Procedure, shortened: as §1
# [14] = biological target: Gal(b1-3)GlcNAc
# Procedure, shortened: as §1
# [15] = biological target: Gal(b1-3)GlcNAc(a1-3)Gal(b1-4)GlcNAc
# Procedure, shortened: as §1
# [16] = biological target: Gal(b1-3)GlcNAc(b1-2)Man(a1-3)[Gal(b1-3)GlcNAc(b1-2)Man(a1-6)]Man(b1-4)GlcNAc(b1-4)GlcNAc
# Procedure, shortened: as §1
# [17] = biological target: Gal(b1-3)GlcNAc(b1-3)Gal(b1-4)GlcNAc(b1-3)Gal(b1-4)GlcNAc(b1-2)[Gal(b1-3)GlcNAc(b1-3)Gal(b1-4)GlcNAc(b1-3)Gal(b1-4)GlcNAc(b1-6)]Man(a1-6)[Gal(b1-3)GlcNAc(b1-3)Gal(b1-4)GlcNAc(b1-3)Gal(b1-4)GlcNAc(b1-2)Man(a1-3)]Man(b1-4)GlcNAc(b1-4)[Fuc(a1-6)]GlcNAc
# Procedure, shortened: as §1
# [18] = biological target: Gal(b1-4)GlcNAc(b1-2)Man(a1-3)Man(b1-4)GlcNAc(b1-4)GlcNAc
# Procedure, shortened: as §1
# [19] = biological target: Gal(b1-4)GlcNAc(b1-2)Man(a1-6)[GlcNAc(b1-2)Man(a1-3)]Man(b1-4)GlcNAc(b1-4)GlcNAc
# Procedure, shortened: as §1
# [20] = biological target: Gal(b1-4)GlcNAc(b1-3)Gal(b1-4)GlcNAc(b1-2)Man(a1-3)[Gal(b1-4)GlcNAc(b1-3)Gal(b1-4)GlcNAc(b1-2)Man(a1-6)]Man(b1-4)GlcNAc(b1-4)[Fuc(a1-6)]GlcNAc
# Procedure, shortened: as §1
# [21] = biological target: Gal(b1-4)GlcNAc(b1-3)Gal(b1-4)GlcNAc(b1-3)Gal(b1-4)GlcNAc(b1-2)Man(a1-3)[Gal(b1-4)GlcNAc(b1-3)Gal(b1-4)GlcNAc(b1-3)Gal(b1-4)GlcNAc(b1-2)Man(a1-6)]Man(b1-4)GlcNAc(b1-4)GlcNAc
# Procedure, shortened: as §1
# [22] = biological target: Gal(b1-4)GlcNAc(b1-3)Gal(b1-4)GlcNAc(b1-3)Gal(b1-4)GlcNAc(b1-3)Gal(b1-4)GlcNAc(b1-2)Man(a1-3)[Gal(b1-4)GlcNAc(b1-3)Gal(b1-4)GlcNAc(b1-3)Gal(b1-4)GlcNAc(b1-3)Gal(b1-4)GlcNAc(b1-2)Man(a1-6)]Man(b1-4)GlcNAc(b1-4)GlcNAc
# Procedure, shortened: as §1
# [23] = biological target: Gal(b1-4)GlcNAc(b1-3)Gal(b1-4)GlcNAc(b1-3)Gal(b1-4)GlcNAc(b1-3)Gal(b1-4)GlcNAc(b1-2)[Gal(b1-4)GlcNAc(b1-3)Gal(b1-4)GlcNAc(b1-3)Gal(b1-4)GlcNAc(b1-3)Gal(b1-4)GlcNAc(b1-6)]Man(a1-6)[Gal(b1-4)GlcNAc(b1-3)Gal(b1-4)GlcNAc(b1-3)Gal(b1-4)GlcNAc(b1-3)Gal(b1-4)GlcNAc(b1-2)Man(a1-3)]Man(b1-4)GlcNAc(b1-4)[Fuc(a1-6)]GlcNAc
# Procedure, shortened: as §1
# [24] = biological target: Gal(b1-4)GlcNAc(b1-3)Gal(b1-4)GlcNAc(b1-3)Gal(b1-4)GlcNAc(b1-3)Gal(b1-4)GlcNAc(b1-3)Gal(b1-4)GlcNAc(b1-2)Man(a1-3)[Gal(b1-4)GlcNAc(b1-3)Gal(b1-4)GlcNAc(b1-3)Gal(b1-4)GlcNAc(b1-3)Gal(b1-4)GlcNAc(b1-3)Gal(b1-4)GlcNAc(b1-2)Man(a1-6)]Man(b1-4)GlcNAc(b1-4)GlcNAc
# Procedure, shortened: as §1
# [25] = biological target: Gal(b1-4)GlcNAc(b1-3)Gal(b1-4)GlcNAc(b1-3)Gal(b1-4)GlcNAc(b1-3)Gal(b1-4)GlcNAc(b1-3)Gal(b1-4)GlcNAc(b1-2)[Gal(b1-4)GlcNAc(b1-3)Gal(b1-4)GlcNAc(b1-3)Gal(b1-4)GlcNAc(b1-3)Gal(b1-4)GlcNAc(b1-3)Gal(b1-4)GlcNAc(b1-6)]Man(a1-6)[Gal(b1-4)GlcNAc(b1-3)Gal(b1-4)GlcNAc(b1-3)Gal(b1-4)GlcNAc(b1-3)Gal(b1-4)GlcNAc(b1-3)Gal(b1-4)GlcNAc(b1-2)Man(a1-3)]Man(b1-4)GlcNAc(b1-4)[Fuc(a1-6)]GlcNAc
# Procedure, shortened: as §1
# [26] = biological target: Gal(b1-4)GlcNAc(b1-6)GalNAc
# Procedure, shortened: as §1
# [27] = biological target: Gal3S(b1-3)GlcNAc
# Procedure, shortened: as §1
# [28] = biological target: Gal3S(b1-4)[Fuc(a1-3)]GlcNAc
# Procedure, shortened: as §1
# [29] = biological target: GalNAc3S(b1-4)[Fuc(a1-3)]GlcNAc
# Procedure, shortened: as §1
# [30] = biological target: GlcNAc(b1-3)Gal(b1-4)GlcNAc(b1-3)Gal(b1-4)GlcNAc(b1-3)Gal(b1-4)GlcNAc(b1-3)Gal(b1-4)GlcNAc(b1-2)Man(a1-3)[GlcNAc(b1-3)Gal(b1-4)GlcNAc(b1-3)Gal(b1-4)GlcNAc(b1-3)Gal(b1-4)GlcNAc(b1-3)Gal(b1-4)GlcNAc(b1-2)Man(a1-6)]Man(b1-4)GlcNAc(b1-4)[Fuc(a1-6)]GlcNAc
# Procedure, shortened: as §1
# [31] = biological target: GlcNAc(b1-3)[GlcNAc(b1-6)]Gal(b1-4)GlcNAc
# Procedure, shortened: as §1
# [32] = biological target: Man(a1-3)[Man(a1-6)]Man(b1-4)GlcNAc(b1-4)GlcNAc
# Procedure, shortened: as §1
# [33] = biological target: Man(a1-3)[Man(a1-6)]Man(b1-4)GlcNAc(b1-4)[Fuc(a1-6)]GlcNAc
# Procedure, shortened: as §1
# [34] = biological target: Man(a1-6)Man
# Procedure, shortened: as §1
# [35] = biological target: Neu5Ac(a2-3)Gal(b1-3)[Neu5Ac(a2-6)]GalNAc
# Procedure, shortened: as §1
# [36] = biological target: Neu5Ac(a2-3)Gal(b1-4)GlcNAc
# Procedure, shortened: as §1
# [37] = biological target: Neu5Ac(a2-3)Gal(b1-4)GlcNAc(b1-3)Gal(b1-4)GlcNAc(b1-3)Gal(b1-4)GlcNAc(b1-2)Man(a1-3)[Neu5Ac(a2-3)Gal(b1-4)GlcNAc(b1-3)Gal(b1-4)GlcNAc(b1-3)Gal(b1-4)GlcNAc(b1-2)Man(a1-6)]GalNAc
# Procedure, shortened: as §1
# [38] = biological target: Neu5Ac(a2-3)Gal(b1-4)GlcNAc(b1-3)Gal(b1-4)GlcNAc(b1-6)[Gal(b1-3)]GalNAc
# Procedure, shortened: as §1
# [39] = biological target: Neu5Ac(a2-3)Gal(b1-4)GlcNAc(b1-6)GalNAc
# Procedure, shortened: as §1
# [40] = biological target: Neu5Ac(a2-3)GalNAc(b1-4)GlcNAc
# Procedure, shortened: as §1
# [41] = biological target: Neu5Ac(a2-8)Neu5Ac(a2-3)Gal(b1-3)GalNAc(b1-4)[Neu5Ac(a2-3)]Gal(b1-4)Glc
# Procedure, shortened: as §1
# [42] = biological target: Neu5Ac(a2-8)Neu5Gc(a2-3)Gal(b1-4)GlcNAc
# Procedure, shortened: as §1
# [43] = biological target: Neu5Gc(a2-3)Gal(b1-4)GlcNAc
# Procedure, shortened: as §1
# [44] = biological target: Neu5Gc(a2-3)Gal(b1-4)[Fuc(a1-3)]GlcNAc
# Procedure, shortened: as §1
binder,measurement,setting,value
B1,glycan array binding signal (z-score),[1],-0.271
same,glycan array binding signal (z-score),[2],-0.213
same,glycan array binding signal (z-score),[3],8.08
same,glycan array binding signal (z-score),[4],-0.083
same,glycan array binding signal (z-score),[5],-0.406
same,glycan array binding signal (z-score),[6],7.49
same,glycan array binding signal (z-score),[7],0.132
same,glycan array binding signal (z-score),[8],-0.292
same,glycan array binding signal (z-score),[9],-0.298
same,glycan array binding signal (z-score),[10],-0.338
same,glycan array binding signal (z-score),[11],-0.448
same,glycan array binding signal (z-score),[12],6.76
same,glycan array binding signal (z-score),[13],-0.281
same,glycan array binding signal (z-score),[14],-0.258
same,glycan array binding signal (z-score),[15],-0.396
same,glycan array binding signal (z-score),[16],0.765
same,glycan array binding signal (z-score),[17],4.27
same,glycan array binding signal (z-score),[18],8.02
same,glycan array binding signal (z-score),[19],-0.116
same,glycan array binding signal (z-score),[20],0.489
same,glycan array binding signal (z-score),[21],1.35
same,glycan array binding signal (z-score),[22],6.18
same,glycan array binding signal (z-score),[23],3.38
same,glycan array binding signal (z-score),[24],2.78
same,glycan array binding signal (z-score),[25],9.28
same,glycan array binding signal (z-score),[26],-0.291
same,glycan array binding signal (z-score),[27],-0.038
same,glycan array binding signal (z-score),[28],-0.121
same,glycan array binding signal (z-score),[29],-0.399
same,glycan array binding signal (z-score),[30],0.355
same,glycan array binding signal (z-score),[31],-0.27
same,glycan array binding signal (z-score),[32],-0.432
same,glycan array binding signal (z-score),[33],-0.297
same,glycan array binding signal (z-score),[34],-0.184
same,glycan array binding signal (z-score),[35],0.662
same,glycan array binding signal (z-score),[36],-0.373
same,glycan array binding signal (z-score),[37],8.35
same,glycan array binding signal (z-score),[38],-0.244
same,glycan array binding signal (z-score),[39],0.089
same,glycan array binding signal (z-score),[40],-0.142
same,glycan array binding signal (z-score),[41],-0.102
same,glycan array binding signal (z-score),[42],4.74
same,glycan array binding signal (z-score),[43],-0.254
same,glycan array binding signal (z-score),[44],-0.404
